The values below come from PubChem BioAssay AID449739 (Vanderbilt High Throughput Screening Facility, 2010).

The campaign covered roughly 100,000 compounds. About 4,200 (4.2%) were called active. The entries come from a sample that favours actives as a whole. Values without a mark were called inactive.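 How the source made its calls: active means single-dose well whose peak fluorescence ratio is a statistical outlier from its plate by either plate-standardised score or position-corrected B-score; inactive means the rest.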

Voltage-dependent T-type calcium channel subunit alpha-1H (Homo sapiens), sequence (O95180 whole entry, looked up): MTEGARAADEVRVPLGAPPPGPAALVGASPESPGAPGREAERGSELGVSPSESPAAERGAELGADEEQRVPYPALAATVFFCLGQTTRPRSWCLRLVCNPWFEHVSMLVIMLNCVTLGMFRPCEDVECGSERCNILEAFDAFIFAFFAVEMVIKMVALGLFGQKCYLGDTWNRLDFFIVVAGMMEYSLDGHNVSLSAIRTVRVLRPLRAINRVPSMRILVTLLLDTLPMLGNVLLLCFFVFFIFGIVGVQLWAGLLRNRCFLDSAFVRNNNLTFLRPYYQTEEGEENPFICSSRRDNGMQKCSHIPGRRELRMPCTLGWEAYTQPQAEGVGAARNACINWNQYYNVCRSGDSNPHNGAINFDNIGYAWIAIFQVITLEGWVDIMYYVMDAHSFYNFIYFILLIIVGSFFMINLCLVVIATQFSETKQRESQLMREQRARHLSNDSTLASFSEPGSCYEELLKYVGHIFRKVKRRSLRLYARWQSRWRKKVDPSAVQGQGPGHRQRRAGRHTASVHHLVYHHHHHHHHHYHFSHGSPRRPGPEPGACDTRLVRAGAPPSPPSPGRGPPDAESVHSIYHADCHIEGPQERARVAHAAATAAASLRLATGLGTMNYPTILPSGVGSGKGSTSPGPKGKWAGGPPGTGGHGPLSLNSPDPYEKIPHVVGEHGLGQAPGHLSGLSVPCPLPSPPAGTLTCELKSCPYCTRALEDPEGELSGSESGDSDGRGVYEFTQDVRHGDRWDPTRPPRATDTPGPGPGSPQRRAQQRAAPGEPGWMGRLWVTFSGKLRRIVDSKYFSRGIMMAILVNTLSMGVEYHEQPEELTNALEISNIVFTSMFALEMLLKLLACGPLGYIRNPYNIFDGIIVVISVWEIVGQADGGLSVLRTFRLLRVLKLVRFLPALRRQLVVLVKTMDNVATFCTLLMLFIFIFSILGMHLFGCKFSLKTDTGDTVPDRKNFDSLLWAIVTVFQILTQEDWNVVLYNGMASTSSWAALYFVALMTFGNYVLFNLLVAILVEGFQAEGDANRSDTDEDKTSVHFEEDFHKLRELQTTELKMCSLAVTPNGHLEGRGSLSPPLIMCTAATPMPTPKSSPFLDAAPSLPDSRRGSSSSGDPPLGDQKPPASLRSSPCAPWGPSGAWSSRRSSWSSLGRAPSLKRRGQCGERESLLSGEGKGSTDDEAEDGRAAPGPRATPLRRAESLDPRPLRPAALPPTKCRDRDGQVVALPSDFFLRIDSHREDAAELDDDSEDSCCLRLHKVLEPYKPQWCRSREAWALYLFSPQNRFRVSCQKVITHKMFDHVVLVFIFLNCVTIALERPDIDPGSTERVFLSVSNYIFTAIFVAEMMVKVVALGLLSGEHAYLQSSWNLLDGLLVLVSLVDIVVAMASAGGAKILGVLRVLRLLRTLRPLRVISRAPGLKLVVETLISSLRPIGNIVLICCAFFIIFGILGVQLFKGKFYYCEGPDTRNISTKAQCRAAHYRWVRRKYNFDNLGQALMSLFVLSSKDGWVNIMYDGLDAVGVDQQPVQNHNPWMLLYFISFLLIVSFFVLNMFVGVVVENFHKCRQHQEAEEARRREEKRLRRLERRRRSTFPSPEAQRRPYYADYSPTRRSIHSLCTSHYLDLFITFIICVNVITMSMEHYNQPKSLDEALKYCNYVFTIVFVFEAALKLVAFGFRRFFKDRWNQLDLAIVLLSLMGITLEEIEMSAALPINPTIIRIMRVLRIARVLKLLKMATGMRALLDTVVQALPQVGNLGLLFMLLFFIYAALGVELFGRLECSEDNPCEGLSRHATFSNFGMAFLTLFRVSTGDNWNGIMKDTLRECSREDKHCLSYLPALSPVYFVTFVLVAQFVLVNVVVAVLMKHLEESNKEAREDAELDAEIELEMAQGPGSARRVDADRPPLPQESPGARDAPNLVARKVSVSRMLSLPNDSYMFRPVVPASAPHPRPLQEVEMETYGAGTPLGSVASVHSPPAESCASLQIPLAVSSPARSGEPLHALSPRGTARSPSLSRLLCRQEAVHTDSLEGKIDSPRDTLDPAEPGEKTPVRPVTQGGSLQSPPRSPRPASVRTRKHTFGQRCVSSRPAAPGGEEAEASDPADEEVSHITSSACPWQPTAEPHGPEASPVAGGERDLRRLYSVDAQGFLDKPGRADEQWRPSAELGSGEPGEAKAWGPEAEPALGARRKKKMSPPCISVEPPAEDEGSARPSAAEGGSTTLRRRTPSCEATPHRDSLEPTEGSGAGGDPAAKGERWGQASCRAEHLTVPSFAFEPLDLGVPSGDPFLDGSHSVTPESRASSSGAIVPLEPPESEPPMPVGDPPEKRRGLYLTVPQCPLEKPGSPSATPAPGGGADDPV

This assay addresses Voltage-dependent T-type calcium channel subunit alpha-1H (Homo sapiens) (UniProt O95180). Put plainly: Cav3.2 calcium influx blockers – cell-based, Fluo-4 calcium fluorescence, FDSS, MLSMR library, primary screen (AID 449739). Particulars: Cav3.2-expressing cells, at 10 µM, hits give low values.
As for `COc1ccc(C(C(=O)NCc2ccccc2)N(Cc2cccs2)C(=O)c2cnccn2)cc1` (stereo not drawn), the B-score was -0.0118.

Consider `CCOC(=O)c1cccc(NC(=O)CN(c2ccc(C)cc2)S(=O)(=O)c2c(C)noc2C)c1`, for which the B-score is -6.06 (active).

In the case of `Cc1occc1C(=O)NNC(=S)NCC(C)C`, the B-score was -0.334.

For the molecule `CCCC(=O)N1CCc2[nH]c3ccccc3c2C1`, the B-score was 1.88.

Take `O=C1N[C@@H](Cc2ccccc2)C(=O)N2[C@@H]3N(S(=O)(=O)c4ccc(F)cc4)c4ccccc4[C@]3(Br)C[C@@H]12`: the B-score is 0.27.

On to `CC1=CC(C)(C)N(C(=O)CSc2nccn2C)c2cc(C)ccc21`, for which the B-score is -0.49.

As to `COCCCn1c(SCc2cccc(OC)c2)nc2cc(OC)c(OC)cc2c1=N`, the B-score is -0.819.

Turning to `O=c1c(-c2ccccc2)coc2cc(O)ccc12`, the B-score is 1.09.

Regarding `NC(=O)N1CCCC1C(=O)Nc1ccc(Cl)c(Cl)c1` (stereo not drawn), the B-score is -0.377.

In the case of `C=CCOC(=O)C1=C[C@@H](c2ccccc2)C[C@@H](OCc2ccc(CO)cc2)O1`, the B-score is -1.02.

For the molecule `CC1(C)Cc2ccccc2-c2nc(CN3CCOCC3)[nH]c(=O)c21`, the B-score was -0.167.

Take `c1ccc(-c2nnc(SCc3nc4ccccc4[nH]3)o2)cc1`: the B-score was -1.58.

For `COCCCn1c(SCC(=O)Nc2ccccc2)nnc1-c1ccncc1`, the B-score is -1.03.

Regarding `CC1CCN(CC(=O)c2c[nH]c3ccccc23)CC1`, the B-score was -0.109.

Consider `Cc1cccc(N2C(=O)C3C(c4ccccc4)OC4(C(=O)c5ccccc5C4=O)C3C2=O)c1` (stereo not drawn), for which the B-score was -0.244.

Take `C=C(C)C(=O)Nc1cccc(C2=NOC3(C2)C[C@H](C(N)=O)N(C(=O)C(c2ccccc2)c2ccccc2)C3)c1` (stereo partly drawn): the B-score is -0.703.

As to `CCOC(=O)C(C)Sc1nc2ccccc2c(=O)n1CC1CCCCC1` (stereo not drawn), the B-score is -2.88.

Take `O=C(Cn1cc(C(=O)c2cccs2)c2ccccc21)NCc1cccs1`: the B-score was -4.4 (active).

`Cc1[nH]n(-c2cccc(Cl)c2)c(=O)c1/C=N/n1c(C)nc2ccccc2c1=O`: the B-score was -5.96 (active).

As for `C#CCOCCOCCOCCNc1nc(N2CCN(C(=O)[C@H](CCC(=O)O)n3cc(C(N)CO)nn3)CC2)nc(N2CCN(C(=O)[C@H](Cc3ccc(O)cc3)n3cc(C(N)[C@H](C)CC)nn3)CC2)n1` (stereo partly drawn), the B-score is -0.353.

Turning to `CCCCN1C(=S)NC[C@@H]1C(C)CC` (stereo partly drawn), the B-score was -0.603.

For the molecule `O=C(COc1ncnc2c(Cl)cc(Cl)cc12)N1CCN(S(=O)(=O)c2ccccc2)CC1`, the B-score was 0.727.

As for `COc1ccccc1NC(=S)NC(=O)C(C)C`, the B-score is 0.35.

With `N#Cc1nc(COc2ccc(-c3ccccc3)cc2)oc1NCc1cccnc1`, the B-score was -1.76.

In the case of `Cn1cnc([N+](=O)[O-])c1Sc1ccccc1`, the B-score is 0.333.

Consider `Cc1[nH]c2ccccc2c1C(=O)COC(=O)C(C)C`, for which the B-score was 0.085.

In the case of `CCOC(=O)c1ccccc1NC(=O)c1c(N)n(C)c(=O)[nH]c1=O`, the B-score is 1.01.

For the molecule `CCC(=O)Nc1cccc(C2=NOC3(C2)C[C@@H](C(N)=O)N(C(=O)c2cc([N+](=O)[O-])cc([N+](=O)[O-])c2C)C3)c1` (stereo partly drawn), the B-score is 0.296.

Regarding `C=CC(COCc1ccccc1)N(Cc1ccccc1)S(=O)(=O)c1ccccc1Br` (stereo not drawn), the B-score was -0.978.

On to `COc1cccc(N(CC(=O)N2CCc3ccccc3C2)S(C)(=O)=O)c1`, for which the B-score was 1.04.

Take `CC1(OC(=O)C2CCCC2)C(=O)C=C2C=C(c3ccc(C#N)cc3)OC=C2C1=O` (stereo not drawn): the B-score was -0.314.

For the molecule `O=C(COc1ccccc1)NCc1ccc2c(c1)OCO2`, the B-score was -1.91.

Regarding `C=C(Br)Cn1c(CCCC)nc2ccccc21`, the B-score is -3.88 (active).

`CC(N=Cc1nc(-c2ccccc2)oc1O)c1ccccc1` (stereo not drawn): the B-score was -4.84 (active).

Turning to `CCOc1ccc2c(c1)cc(CN(C(=O)CC)C1CCCCC1)c1nnnn12`, the B-score was -4.82 (active).

With `Cc1cc2c(c(=O)n1Cc1ccco1)C(c1ccccc1)C(C#N)=C(N)O2` (stereo not drawn), the B-score was 0.691.

With `CCOC(=O)COc1ccc(Cl)cc1C1NC(=O)NC(C)=C1C(C)=O` (stereo not drawn), the B-score is 0.0116.

In the case of `COc1ccc(C[C@H]2CN3C(=NC[C@H]3C)N2CCNC(=O)CCC2CCCCC2)cc1`, the B-score is -0.267.

For the molecule `CC1Cc2ccccc2N1C(=O)Cn1cnc2ccccc2c1=O` (stereo not drawn), the B-score is 0.0523.

As to `O=C(NC(Nc1nc2ccc([N+](=O)[O-])cc2s1)(C(F)(F)F)C(F)(F)F)c1ccccc1`, the B-score is -8.17 (active).

`Cc1cccc(OCc2nnc(SCn3nnc4ccccc4c3=O)o2)c1`: the B-score was -6.05 (active).

For the molecule `CCN1CCN(C(=O)/C=C\C(=O)O)CC1`, the B-score is -0.00536.

With `CC/C=C/C(=O)N1CC2(CC(c3cccc(NC(=O)CC)c3)=NO2)C[C@H]1C(N)=O` (stereo partly drawn), the B-score is 0.223.
